KB-V1 cytotox: kills drug-selected multidrug resistant KB-V1 cells; AID 1347076; 3.4% of 400,000 active; Potency, µM (titrated, usually from 46.1 µM), usual class: cytotoxic; KB-V1 MDR cells viability, CellTiter-Glo, 72 h; also: nearly all actives have a fitted effect of over 60% in size
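qHTS viability screen in drug-selected KB-V1 MDR cells: 72 h compound treatment at 37 degrees C, ATP luminescence end point.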
KB-3-1 cytotox: KB-3-1 parental cell cytotoxicity; KB-3-1 viability, CellTiter-Glo ATP luminescence, 72 h; Potency, µM (highest dose often 46.1 µM), usual class: cytotoxic; 1.4% of 400,000 active; AID 1347075; also: nearly all actives have a fitted effect of over 60% in size
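72 h, 37 °C compound treatment of KB-3-1 parental cells; CellTiter-Glo added, 10 min, luminescence read. Data corrected against DMSO-only plates and normalized before curve fitting.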
TDP1 cell noCPT: qHTS for Inhibitors of human tyrosyl-DNA phosphodiesterase 1 (TDP1): qHTS in cells in absence of CPT; 15% of 420,000 active; Potency, µM (highest dose often 46.2 µM), most hits filed as inhibitors; DT40 Tdp1-/- hTDP1 cells, no CPT, ATP luminescence, 48 h; also: nearly all actives have a fitted effect of over 55% in size
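Chicken DT40 Tdp1-/- cells stably complemented with human TDP1 were seeded at 400 cells/well with DMSO in place of 20 nM camptothecin. After compound pinning, cells grew at least 48 hr at 37 °C; viability read by CellTiter-Glo luminescence.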
HT1080-NT tox: kills 2HG-producing HT-1080-NT fibrosarcoma cells. 1.6% of 360,000 active. AID 686970. Potency, µM (top dose mostly 46.1 µM), actives largely listed as cytotoxic. HT-1080-NT fibrosarcoma viability, CellTiter-Glo ATP luminescence, 48 h;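 also: NT is the 2HG producing partner of a matched IDH1 knockdown line; nearly all actives have a fitted effect of over 55% in size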
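Luminescent CellTiter-Glo readout after 48 hours of compound exposure at 37 degrees C defined viability of HT-1080-NT cells. Activity was normalized to DMSO wells and cell-free media wells; concentration-response curves were fitted and assigned curve classes.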
HT1080 IDH1KD tx: toxicity to HT-1080 IDH1 knockdown cells (counter line) | HT-1080 IDH1 knockdown viability, ATP luminescence, 48 h | Potency, µM (doses to about 46.1 µM), most hits filed as cytotoxic | 2% of 360,000 active | AID 686971
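Viability of IDH1-knockdown HT-1080 fibrosarcoma cells was assessed by CellTiter-Glo after 48 h at 37 °C with titrated compound; concentration-effect curves were classified by fit quality and response size.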
DT40 TDP1 CPT: growth inhibition of DT40 Tdp1-/-;hTDP1 cells with camptothecin (screen for TDP1 inhibitors); chicken DT40 Tdp1-/-;hTDP1 cells + 20 nM CPT, ATP luminescence, 48 h; Potency, µM (top dose mostly 46.2 µM), hits mostly inhibitors; 12% of 420,000 active; AID 686979; also: nearly all actives have a fitted effect of over 55% in size
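Cell growth measured by CellTiter-Glo luminescence after a minimum 48 h, 37 C compound exposure with 20 nM CPT in Tdp1-knockout DT40 cells stably expressing hTDP1, seeded 400/well; qHTS titration format.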
Numbers stand for hits; - = inactive; ? = inconclusive; . = not tested or not shown; ! = not active in a repeat; [ ] = another dose, or the depositor's remark. An excerpt weighted towards active compounds, which were near 19% of everything screened. Calls follow the shape of the dose curve; as a rule, active = well fitted curve in the direction sought with a large enough effect; inconclusive = small, poorly fitted or top-dose-only effect, or another doubt; inactive = no such curve, though single readings can be large; an effect the other way counts as inactive or inconclusive.

SMILES | KB-V1 cytotox | KB-3-1 cytotox | TDP1 cell noCPT | HT1080-NT tox | HT1080 IDH1KD tx | DT40 TDP1 CPT
COc1ccc(-c2nc(SCC(=O)Nc3ccccc3)c(-c3ccc(F)cc3)[nH]2)cc1OC | - | - | ? | . | . | ?
Cc1ccc(-c2c[n+](CC(=O)c3ccc(Br)cc3)c3n2CCCCC3)cc1 | - | ? | 1.64µM | 20.6µM | ? | 1.46µM
CN(Cc1ccccc1)C(=O)c1cccc(NC(=O)Cc2ccc(NC(=O)C3CCN(C(=O)CCc4ccccc4)CC3)cc2)c1 | - | ? | 16µM | - | - | ?
COC(=O)c1cc(C(=O)c2ccc(Cl)cc2)n2c(=O)/c(=C\N(C)C)sc12 | ? | 8.2µM | - | - | - | ?
CCOc1ccc(-c2cc(C(=O)NCc3ccc(C)cc3)c3ccccc3n2)cc1 | - | - | - | . | . | -
CCc1nc2sc3c(O)cc(=O)[nH]c3c2cc1C | - | - | 11.6µM | - | - | ?
Oc1ccccc1C1CC(c2cccs2)=NC(c2ccc(Cl)cc2)N1 (centres undefined) | - | ? | 4.1µM | ? | ? | 21µM
CC1C(=O)N(Cc2cn(Cc3ccco3)nn2)CCS(=O)(=O)N1Cc1ccc(-c2ccc(Cl)c(Cl)c2)cc1 (centres undefined) | ? | ? | 8.2µM | ? | ? | 14.6µM
O=C(CN1C(=O)S/C(=C\c2cccc(Cl)c2)C1=O)NC1C=CS(=O)(=O)C1 (centres undefined) | - | ? | - | - | - | ?
COc1ccc(C(C#N)CC(=O)c2ccc(OCc3ccccc3)c(OC)c2)cc1OC (centres undefined) | ? | - | ? | - | - | ?
COc1ccccc1NC(=O)N1CCN(c2ccc3nnc(-c4ccc(F)cc4)n3n2)CC1 | ? | - | ? | 26µM | ? | 18µM
CCOC(=O)CCS(=O)(=O)c1nc(-c2ccccc2)cc(C(F)(F)F)n1 | - | ? | 0.65µM | ? | 5.2µM | 0.41µM
c1coc(CNc2ncnc3[nH]ncc23)c1 | - | - | ? | - | - | 11µM!
Cn1c(=O)c2c(SCC(=O)Nc3ccccc3F)nc(C3CC3)nc2n(C)c1=O | ? | - | ? | - | - | ?
CCN(CC)CCOc1ccc(/C(=C(/Cl)c2ccccc2)c2ccccc2)cc1 | ? | ? | 23.1µM | 18.4µM | 18.4µM! | 23.1µM
C1=Cc2ccccc2/C1=C\c1cc2c3c(c1)CCCN3CCC2 | - | - | 5.01µM | . | . | 1.12µM
COc1ccc(/C=C/C(=O)O)cc1S(=O)(=O)N1CCCC1 | - | - | - | - | - | -
CCOc1ccc(N2CC(NC(=O)/C=C\c3ccc4c(c3)OCO4)CC2=O)cc1 (centres undefined) | . | . | - | . | . | -
CCn1cc(/C=C/C(=O)Nc2ccn(Cc3c(F)c(F)cc(F)c3F)n2)cn1 | - | - | 12µM | - | - | ?
CC(C)(C)NCCOCCOc1ccccc1-c1ccccc1 | 23.1µM | - | ? | - | - | 11.6µM
Cc1ccnc(NC(=O)c2ccc(S(=O)(=O)NCc3ccco3)cc2)c1 | ? | ? | ? | ? | ? | 21µM
O=C(NN=Cc1cccc(O)c1O)c1ccccc1 | - | - | 4.6µM | ? | ? | 2.6µM
O=C(Nc1ncc2c(n1)CC(c1ccccc1)CC2=O)c1ccco1 (centres undefined) | - | - | - | - | - | -
Cc1ccc(SCC(=O)NCc2ccco2)cc1 | - | - | - | - | - | -
CCCCCCSc1ccc(-c2nc3ccc(C)cn3c2NCCCC)cc1OC | 20.6µM | ? | 9.2µM | 20.6µM | ? | 11.6µM
SMILES | KB-V1 cytotox | KB-3-1 cytotox | TDP1 cell noCPT | HT1080-NT tox | HT1080 IDH1KD tx | DT40 TDP1 CPT
O=C(NC(=S)NC1CCC(O)CC1)c1ccco1 (centres undefined) | ? | - | - | - | - | -
CCc1nnc(NC(=O)[C@@H](NC(=O)c2cccc(S(=O)(=O)N(CC)CC)c2)C(C)C)s1 | - | - | - | - | - | -
CCCc1cc(NC(=O)COC(=O)c2ccc(O)cc2O)n(-c2ccccc2)n1 | ? | - | ? | - | - | ?
O=c1[nH]ncc(NCc2ccc(Cl)cc2)c1Cl | - | - | ? | - | - | ?
CCN(C(=O)c1nn(-c2ccc(OC)c(Cl)c2)c(=O)c2c1c1ccccc1n2C)c1cccc(C(F)(F)F)c1 | ? | - | ? | . | . | ?
O=C(OCC(=O)N1N=C(c2ccc(Cl)cc2)CC1c1ccco1)c1ccco1 (centres undefined) | - | - | ? | - | - | -
COCC(=O)N(C)C[C@H]1Oc2cc(C#Cc3cccnc3)ccc2S(=O)(=O)N([C@H](C)CO)C[C@H]1C | - | - | ? | - | - | -
COc1cccc(C(=O)NCCS(=O)(=O)N(C)C2CCCCC2)c1 | 12µM | - | - | - | - | -
COC(=O)c1c(NC(=O)CC2Nc3cc(C)c(C)cc3NC2=O)sc(C)c1C (centres undefined) | ? | - | ? | - | - | 21µM
Nc1nnc(SCC(=O)Nc2ccc(N3CCOCC3)c(Cl)c2)s1 | - | - | 12µM | - | - | 18µM
Cc1ccc(S(=O)(=O)Nc2cccnc2)cc1 | - | - | 29µM | - | - | ?
O=C(Nc1cccnc1)c1cc(-c2ccccc2)on1 | - | - | - | - | - | -
C=CCN(CC=C)S(=O)(=O)c1ccc(NC(=S)NC(=O)c2ccco2)cc1 | 13µM | ? | 18µM | - | -[9.24 µM] | ?
COc1ccc(CNC(=O)C(OC(C)=O)c2ccccn2)cc1 (centres undefined) | - | - | - | - | - | -
COc1ccc(/C=C/c2cnc3ccccc3n2)cc1OC | - | - | 20µM | . | . | ?
Cc1c(NC(=O)C(C)OC(=O)c2cc(-c3cccc4ccccc34)nc3ccccc23)c(=O)n(-c2ccccc2)n1C (centres undefined) | 9.2µM | - | ? | - | - | -
Cc1ccc2oc(=O)c(/C=C(\O)CC(C)C)nc2c1 | - | - | - | - | - | 23µM
O=C(CCCCn1c(=O)[nH]c2ccccc2c1=O)NCCc1c[nH]c2ccccc12 | - | - | - | - | - | -
O=C(c1ccc(Cl)cc1)N(Cc1ccccc1F)N1C(=O)CCCC1=O | - | - | - | - | - | -
Cc1cnc(CNC(=O)c2ccc3oc(Cc4ccccc4)nc3c2)[nH]1 | - | - | - | - | - | -
CC(C)CN(C#N)c1nc(N2CCOCC2)nc(N2CCOCC2)n1 | - | - | 11.6µM | - | - | 11.6µM
COc1ccc(-c2c3c(nc4sc(C(=O)Nc5ccc(F)cc5)c(N)c24)CC(C)(C)CC3=O)cc1 | - | - | 14.6µM | . | . | ?
CCN(CC)CCn1c(=S)[nH]c2cc(C(=O)N3CC(C)CC(C)C3)ccc2c1=O (centres undefined) | - | - | - | - | - | -

Screening data as filed in PubChem BioAssay.
